Results with a measured potency or affinity are listed apart. A number with no mark means an inactive call. No rule for the calls is given here.

This experiment can be described thus: viability loss in HEK293 cells – cell-based, plate reader, cherry-picked samples, cytotoxicity control, dose response (AID 743446). The settings on record: stronger effect = lower value; at 26 µM unless noted.
Turning to `CSc1ccc(NC(=O)Nc2cc(C)ccn2)cc1`, the max activity is 12.9% [at 0.05 µM]. In the case of `O=C(CCCc1ccccc1)Nc1cccc(C(=O)O)c1`, the max activity is 48.9%. With `O=C(O)c1ccc(N/N=C/c2ccc3ncccc3c2)cc1` the figure was 14.9% [at 12 µM]; with `Cc1ccccc1-c1ccc([C@H]2[C@@H](CO)N3CCCCN(S(=O)(=O)c4ccc(F)cc4)C[C@@H]23)cc1`, -101%. The value for `CN(C)c1cccc(C(=O)Nc2nc3ccccc3[nH]2)c1` was 39.2% [at 12 µM]; that for `Cc1ccc(NC(=O)c2ccc3c(c2)OCCO3)cc1C` was 32.4% [at 0.38 µM]. The value for `CCn1cc(S(=O)(=O)Nc2cccnc2)cn1` was 9.79% [at 0.38 µM]; that for `Cc1cnc(NC(=O)c2ccc(OCC3CCCO3)cc2)s1` (stereo not drawn) was 9% [at 6 µM]; that for `COc1ccc(-c2cc(C)nc3c(-c4ccccc4)cnn23)cc1` was -10.2%. On to `CN1CCN(c2ccc(NC(=O)N3CCc4ccccc43)cc2)CC1`, for which the max activity is 17.5% [at 1.6 µM]. The value for `CC(=O)N1CCc2cc(S(=O)(=O)C(C)CC(=O)NCc3ccco3)ccc21` (stereo not drawn) was -15.3% [at 6 µM]. The value for `Cc1ccc(S(=O)(=O)N(C)C[C@H]2Oc3c(cccc3N(C)C)C(=O)N([C@@H](C)CO)C[C@@H]2C)cc1` was 10.6% [at 6 µM]; that for `CC(C)CCn1cnc2c(oc3nc4c(cc32)CCCC4)c1=O` was -17.8%; that for `CCCNC(=O)Nc1ccc2c(c1)C(=O)N(C)C[C@H](OC)[C@H](C)CN(Cc1ccc(-c3ccccn3)cc1)[C@@H](C)CO2` was 32.1% [at 0.75 µM]. With `Cn1cnc(S(=O)(=O)N2C[C@@H](O)COC[C@H]3O[C@H](CC(=O)NC4CCCC4)CC[C@@H]32)c1`, the max activity was 13.5% [at 0.38 µM]. With `O=C(c1cc(-c2ccccc2Cl)on1)N1CCCC1` the figure was 27.2%; with `CCCn1c(C)cc(C(=O)CN2C(=O)c3ccccc3S2(=O)=O)c1C`, -16% [at 3 µM]; with `CNCc1ccccc1Sc1ccc(O)c(O)c1`, -16.4%. The value for `OC1CCC(Nc2ccn3nc(-c4cccc(OCc5ccccc5)c4)cc3n2)CC1` (stereo not drawn) was -14.9% [at 12 µM]; that for `Cc1ccc(-n2nnc(-c3nccn3C)n2)cc1` was -39%; that for `O=C(CN1C(=O)c2ccccc2S1(=O)=O)c1ccc(F)c(F)c1` was 11.6%. The value for `CCCNC(=O)N1[C@H](C#N)[C@H](c2ccc(C#Cc3ccc(F)cc3)cc2)[C@H]1CO` was -37%; that for `Cc1ccc(C(=O)Nc2ccc3c(c2)OCCO3)cc1` was 17.1% [at 0.05 µM]. `CCC(=O)Nc1cc2nn(-c3ccc(OC)cc3)nc2cc1C`: the max activity is 0% [setting not given]. With `CC(=O)Nc1cccc(-c2ccnc3c2CC(C(=O)NCc2cccnc2)O3)c1` (stereo not drawn) the figure was 0% [setting not given]; with `O=C(c1ccc(F)cc1)N1CC(=O)N2[C@@H](CO)[C@@H](c3ccc(C#CC4CCCC4)cc3)[C@@H]2C1`, 32.7% [at 6 µM]; with `CC(C)NC(=O)Nc1ccc2c(c1)C(=O)N([C@H](C)CO)C[C@@H](C)[C@H](CN(C)S(C)(=O)=O)OCCCC[C@H](C)O2`, 43.1%. For `CC(C)(C)n1ncc2c(=O)n(CC(=O)OCc3ccccc3)cnc21`, the max activity was -10.3% [at 0.38 µM].
